Tests used:
Assay in all cases: PBM binding z-score (relative to random genomic background probes); higher = stronger binding; sequences stand for … in GC…GCGATTGACAGCGTAGAATGAAGG
[1] = tested on: FXR:RXRa (NR concentration 270 nM, RXRa partner concentration 90 nM)
Procedure, shortened: (§1)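 Binding buffer was PBS pH 7.4 with 2% milk, 0.02% Triton X-100, 1 mM DTT, 0.2 mg/mL BSA and 0.4 mg/ml salmon testes DNA. In it, ligand-free nuclear receptor dimers were incubated 1 h on custom Agilent 4×180K protein-binding microarrays carrying double-stranded probes. Antibodies against each partner (one per run) detected binding, and z-scores were calculated against random background probes after regression normalization of scanned fluorescence.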

[2] = tested on: LXRa:RXRa (NR concentration 270 nM, RXRa partner concentration 90 nM)
Procedure, shortened: as §1

[3] = tested on: LXRa homodimer (NR concentration 270 nM)
Procedure, shortened: as §1

[4] = tested on: LXRb:RXRa (NR concentration 270 nM, RXRa partner concentration 90 nM)
Procedure, shortened: as §1

[5] = tested on: LXRb homodimer (NR concentration 270 nM)
Procedure, shortened: as §1

[6] = tested on: PPARa:RXRa (NR concentration 270 nM, RXRa partner concentration 90 nM)
Procedure, shortened: as §1

[7] = tested on: PPARg:RXRa (NR concentration 180 nM, RXRa partner concentration 90 nM)
Procedure, shortened: as §1

[8] = tested on: PPARg:RXRa 270nM:90nM, anti-RXR (NR concentration 270 nM, RXRa partner concentration 90 nM)
Procedure, shortened: as §1

[9] = tested on: PPARg:RXRa 30nM:10nM, anti-RXR (NR concentration 30 nM, RXRa partner concentration 10 nM)
Procedure, shortened: as §1

[10] = tested on: PPARg:RXRa 90nM:30nM, anti-RXR (NR concentration 90 nM, RXRa partner concentration 30 nM)
Procedure, shortened: as §1

[11] = tested on: PPARg:RXRa DBDmut IVT, anti-RXR (DBD mutation: RXRa K156A/R161A, NR concentration 270 nM, RXRa partner concentration 90 nM)
Procedure, shortened: as §1

[12] = tested on: PPARg:RXRa IVT, anti-PPARg (NR concentration 270 nM, RXRa partner concentration 90 nM)
Procedure, shortened: as §1

[13] = tested on: PPARg DBDmut:RXRa IVT, anti-PPARg (DBD mutation: PPARg1 K132A/R137A, NR concentration 270 nM, RXRa partner concentration 90 nM)
Procedure, shortened: as §1

[14] = tested on: PPARg DBDmut IVT, anti-PPARg (DBD mutation: PPARg1 K132A/R137A, NR concentration 270 nM)
Procedure, shortened: as §1

[15] = tested on: PPARg homodimer (NR concentration 180 nM)
Procedure, shortened: as §1

[16] = tested on: PXR:RXRa (NR concentration 270 nM, RXRa partner concentration 90 nM)
Procedure, shortened: as §1

[17] = tested on: PXR homodimer (NR concentration 270 nM)
Procedure, shortened: as §1

[18] = tested on: RARa:RXR (NR concentration 270 nM, RXRa partner concentration 90 nM)
Procedure, shortened: as §1

[19] = tested on: RARa homodimer (NR concentration 270 nM)
Procedure, shortened: as §1

[20] = tested on: RARb:RXRa (NR concentration 270 nM, RXRa partner concentration 90 nM)
Procedure, shortened: as §1

Sequence: CATACAGGGTCAGCTAGGCCAGAGTGGGGACGGC
- PBM binding z-score [1]: 4.45
- PBM binding z-score [2]: 2.94
- PBM binding z-score [3]: 0.0582
- PBM binding z-score [4]: 2.72
- PBM binding z-score [5]: 0.724
- PBM binding z-score [6]: 4.31
- PBM binding z-score [7]: 2.96
- PBM binding z-score [8]: 3.01
- PBM binding z-score [9]: 0.597
- PBM binding z-score [10]: 1.9
- PBM binding z-score [11]: 1.06
- PBM binding z-score [12]: 2.57
- PBM binding z-score [13]: -0.069
- PBM binding z-score [14]: 1.07
- PBM binding z-score [15]: 1.44
- PBM binding z-score [16]: 2.19
- PBM binding z-score [17]: 0.0916
- PBM binding z-score [18]: 2.78
- PBM binding z-score [19]: 0.651
- PBM binding z-score [20]: 4.03

Sequence: CTACCAAGGTGAAGAAGGTCGTTGATTACTATTC
- PBM binding z-score [1]: 0.613
- PBM binding z-score [2]: 0.547
- PBM binding z-score [3]: 0.132
- PBM binding z-score [4]: 1.33
- PBM binding z-score [5]: -0.664
- PBM binding z-score [6]: 1.95
- PBM binding z-score [7]: 0.281
- PBM binding z-score [8]: 0.572
- PBM binding z-score [9]: -0.116
- PBM binding z-score [10]: 0.36
- PBM binding z-score [11]: 1.68
- PBM binding z-score [12]: 1.84
- PBM binding z-score [13]: 0.127
- PBM binding z-score [14]: -0.276
- PBM binding z-score [15]: 0.69
- PBM binding z-score [16]: 1.53
- PBM binding z-score [17]: 0.655
- PBM binding z-score [18]: 1.48
- PBM binding z-score [19]: 0.317
- PBM binding z-score [20]: 1.74

Sequence: CCTTACGGGTCACGATGTTATAGCACGACGAGCG
- PBM binding z-score [1]: 5.82
- PBM binding z-score [2]: 3.85
- PBM binding z-score [3]: 0.154
- PBM binding z-score [4]: 3.42
- PBM binding z-score [5]: -0.0634
- PBM binding z-score [6]: 5.51
- PBM binding z-score [7]: 6.19
- PBM binding z-score [8]: 5.77
- PBM binding z-score [9]: 3.09
- PBM binding z-score [10]: 4.59
- PBM binding z-score [11]: 3.85
- PBM binding z-score [12]: 4.86
- PBM binding z-score [13]: 0.952
- PBM binding z-score [14]: 0.0806
- PBM binding z-score [15]: 2.01
- PBM binding z-score [16]: 3.41
- PBM binding z-score [17]: 0.295
- PBM binding z-score [18]: 4.22
- PBM binding z-score [19]: 0.866
- PBM binding z-score [20]: 4.39

Sequence: ATCTCTAGCTAAAGATAGTTCAGTGAATGCAAAT
- PBM binding z-score [1]: -0.338
- PBM binding z-score [2]: -0.141
- PBM binding z-score [3]: 0.164
- PBM binding z-score [4]: 0.199
- PBM binding z-score [5]: 0.452
- PBM binding z-score [6]: 0.345
- PBM binding z-score [7]: 0.318
- PBM binding z-score [8]: -0.271
- PBM binding z-score [9]: -0.0381
- PBM binding z-score [10]: -0.201
- PBM binding z-score [11]: -0.205
- PBM binding z-score [12]: -0.237
- PBM binding z-score [13]: 1
- PBM binding z-score [14]: 0.169
- PBM binding z-score [15]: 0.538
- PBM binding z-score [16]: 0.463
- PBM binding z-score [17]: 0.542
- PBM binding z-score [18]: 0.855
- PBM binding z-score [19]: 0.543
- PBM binding z-score [20]: 0.329

Sequence: CCTGCTAGGTCATGGTCACCTAATCTACAGTATG
- PBM binding z-score [1]: 3.67
- PBM binding z-score [2]: 2.86
- PBM binding z-score [3]: 0.345
- PBM binding z-score [4]: 2.19
- PBM binding z-score [5]: -0.376
- PBM binding z-score [6]: 3.56
- PBM binding z-score [7]: 3.28
- PBM binding z-score [8]: 3.54
- PBM binding z-score [9]: 1.07
- PBM binding z-score [10]: 2.72
- PBM binding z-score [11]: 5
- PBM binding z-score [12]: 5.09
- PBM binding z-score [13]: 0.83
- PBM binding z-score [14]: 0.207
- PBM binding z-score [15]: 1.89
- PBM binding z-score [16]: 1.82
- PBM binding z-score [17]: -0.294
- PBM binding z-score [18]: 2.75
- PBM binding z-score [19]: -0.115
- PBM binding z-score [20]: 3.98

Sequence: TCATATAGGTAAAGGGGAAAGTCGAACGATATGA
- PBM binding z-score [1]: 0.639
- PBM binding z-score [2]: 0.796
- PBM binding z-score [3]: -0.0838
- PBM binding z-score [4]: 0.901
- PBM binding z-score [5]: 0.0683
- PBM binding z-score [6]: 2.18
- PBM binding z-score [7]: 2.99
- PBM binding z-score [8]: 4.18
- PBM binding z-score [9]: 4.55
- PBM binding z-score [10]: 4.52
- PBM binding z-score [11]: 4.16
- PBM binding z-score [12]: 2.85
- PBM binding z-score [13]: 1.41
- PBM binding z-score [14]: 1.19
- PBM binding z-score [15]: 0.621
- PBM binding z-score [16]: 0.551
- PBM binding z-score [17]: 0.506
- PBM binding z-score [18]: 0.562
- PBM binding z-score [19]: 0.996
- PBM binding z-score [20]: 0.83

Sequence: TCATATAGGTAAAAGGTGAAACTCGGTGTGGTAA
- PBM binding z-score [1]: 2.3
- PBM binding z-score [2]: 2.26
- PBM binding z-score [3]: 0.259
- PBM binding z-score [4]: 2.39
- PBM binding z-score [5]: 0.198
- PBM binding z-score [6]: 5.64
- PBM binding z-score [7]: 9.08
- PBM binding z-score [8]: 8.59
- PBM binding z-score [9]: 8.64
- PBM binding z-score [10]: 9.69
- PBM binding z-score [11]: 5.96
- PBM binding z-score [12]: 5.4
- PBM binding z-score [13]: 0.902
- PBM binding z-score [14]: 1.04
- PBM binding z-score [15]: 1.99
- PBM binding z-score [16]: 2.27
- PBM binding z-score [17]: 0.443
- PBM binding z-score [18]: 3.48
- PBM binding z-score [19]: 1.82
- PBM binding z-score [20]: 2.26

Sequence: CGTCCAAGGTCAGTGCTAGGTCAGTGAAAGCATT
- PBM binding z-score [1]: 4.03
- PBM binding z-score [2]: 3.44
- PBM binding z-score [3]: 0.709
- PBM binding z-score [4]: 2.75
- PBM binding z-score [5]: -0.278
- PBM binding z-score [6]: 3.28
- PBM binding z-score [7]: 1.44
- PBM binding z-score [8]: 2.57
- PBM binding z-score [9]: 0.1
- PBM binding z-score [10]: 1.31
- PBM binding z-score [11]: 2.24
- PBM binding z-score [12]: 2.77
- PBM binding z-score [13]: -0.328
- PBM binding z-score [14]: -1.29
- PBM binding z-score [15]: 3.27
- PBM binding z-score [16]: 3.4
- PBM binding z-score [17]: 0.647
- PBM binding z-score [18]: 4.37
- PBM binding z-score [19]: 0.898
- PBM binding z-score [20]: 4.79

From the supplement of paper PMC6555819
